Source: PubChem BioAssay (EPA / NIEHS)
Several values for one entry are separate records, joined by “and”; a condition that tells them apart may be missing. Equal entries are not always repeated. Results filed as inconclusive are left out. Activity calls are given as the source filed them. How the source made its calls: active means hit-call score of the fitted dose curve at least 0.9, where 1 is the maximum; inconclusive means response in the unintended direction; inactive means score below 0.9.

How the values were obtained:
[1] = target: Estrogen receptor (Homo sapiens) + Estrogen receptor beta (Homo sapiens) (UniProt P03372+Q92731); assay: OT_ER_ERaERb_1440: Odyssey Thera (OT) 24-hour HEK293T Protein-Complementation Assay for Estrogen Receptor-alpha/-beta Homodimer (AID 2283356);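 further: heteromer of ER alpha and ER beta binding domains; hits raise reporter fluorescence and both agonists and antagonists give an increase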
Procedure, shortened: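 Stable HEK293T PCA line, ERα LBD 310-547 + ERβ LBD 263-489 fused to reporter fragments; 24 h treatment; fluorescence read by laser scanning cytometry; positive fitting direction relative to DMSO.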

[2] = target: Estrogen receptor beta (Homo sapiens) (UniProt Q92731); assay: OT_ER_ERbERb_0480: Odyssey Thera (OT) 8-hour HEK293T Protein-Complementation Assay for Estrogen Receptor-beta/-beta Homodimer (AID 2283357);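 further: active means signal gain over DMSO baseline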
Procedure, shortened: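 Cells (HEK293T, stable ER-beta LBD PCA pair) are treated 8 hours, fixed and Draq5-stained; signal is fluorescence intensity increase relative to vehicle, fitted in the gain direction.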

[3] = target: Glucocorticoid receptor (Homo sapiens) (UniProt P04150); assay: NVS_NR_hGR: NovaScreen (NVS) Nuclear Receptor Binding Assay for human Glucocorticoid Receptor (GR) (AID 2283363);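 on AC50: activity is loss of specific radioligand binding signal relative to DMSO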
Procedure, shortened: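 Competitive displacement of a labelled ligand was measured on cell-free receptor preparations after 16 h exposure. Initial testing used 25 uM in duplicate with plate controls; confirmed actives went into concentration series.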

[4] = target: mouse Estrogen Receptor alpha (Era), Esr1 (gene 13982) (UniProt P19785); assay: NVS_NR_mERa: NovaScreen (NVS) Nuclear Receptor Binding Assay for mouse Estrogen Receptor alpha (Era) (AID 2283378);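 further: hit means loss of bound radioligand signal relative to DMSO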
Procedure, shortened: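 Extracted mouse Era incubated with tritiated or iodinated radioligand plus test chemical, 18 h. Bound fraction separated on filters, counted by scintillation. DMSO = negative control/baseline; duplicate single-point at 25 uM, then concentration-response follow-up.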

[5] = target: human Peroxisome Proliferator-activated Receptor alpha (PPARa), PPARA (gene 5465) (UniProt Q07869); assay: NVS_NR_hPPARa: NovaScreen (NVS) Nuclear Receptor Binding Assay for human Peroxisome Proliferator-activated Receptor alpha (PPARa) (AID 2283359);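 further: activity means loss of TR-FRET signal versus DMSO baseline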
Procedure, shortened: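 Chemicals were first screened in duplicate at 25 uM, and active ones were retested across concentration series. Binding was monitored by TR-FRET one hour after dosing, with decreased signal against DMSO counted as activity.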

PGR (gene 5241) = PGR (gene 5241) (UniProt P06401); assay: NVS_NR_hPR: NovaScreen (NVS) Nuclear Receptor Binding Assay for human Progestron Receptor (PR) (AID 2283360);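 further: active means loss of bound radioligand signal versus DMSO baseline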
Procedure, shortened: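 Cell-free radioligand binding using receptor protein extracted from T47D cells, read by scintillation counting 18 hours after dosing. Loss of signal relative to DMSO baseline indicates displacement; primary screen single concentration 25 uM in duplicate, actives followed in concentration series.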

[6] = target: Nuclear receptor subfamily 1 group I member 2 (Homo sapiens) (UniProt O75469); assay: NVS_NR_hPXR: NovaScreen (NVS) Nuclear Receptor Binding Assay for human Pregnane X Receptor (PXR) (AID 2283365);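 further: a drop in FRET signal versus DMSO baseline means the compound binds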
Procedure, shortened: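 Human PXR protein, cell-free; compound added, incubated 2 h, TR-FRET read. Signal decrease vs DMSO = binding. Screened 25 uM duplicate, actives re-run as dilution series.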

[7] = target: human Dopamine Transporter (DAT), SLC6A3 (gene 6531) (UniProt Q01959); assay: NVS_TR_hDAT: NovaScreen (NVS) Transporter Assay for human Dopamine Transporter (DAT) (AID 2283374);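 further: activity means loss of bound radioligand signal relative to DMSO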
Procedure, shortened: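 Test chemicals were first screened in duplicate at 25 uM, with actives retested as concentration series. Displacement of a specific radioligand from cell-free human dopamine transporter was measured after 1 h by filtration and scintillation counting.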

[8] = target: rat Serotonin Transporter (SERT), Slc6a4 (gene 25553) (UniProt P31652); assay: NVS_TR_rSERT: NovaScreen (NVS) Transporter Assay for rat Serotonin Transporter (SERT) (AID 2283375)
Procedure, shortened: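 Filtration-based radiodetection quantified loss of specific radioligand binding in rat forebrain membranes after 1 hour of chemical exposure, relative to DMSO. Chemicals were first tested in duplicate at 25 uM.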

[9] = target: Retinoic acid receptor alpha (Homo sapiens) (UniProt P10276); assay: NVS_NR_hRAR_Antagonist: NovaScreen (NVS) Nuclear Receptor Binding Assay for human Retinoic Acid Alpha Receptor Antagonism (RAR) (AID 2283358)
Procedure, shortened: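 TR-FRET, cell-free, antagonist format; 2 h incubation after dosing; DMSO = baseline; signal loss fitted; 25 uM duplicate primary, then conc. series.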

[10] = target: human Adenosine Transporter (Adot), SLC29A1 (gene 2030) (UniProt Q99808); assay: NVS_TR_hAdoT: NovaScreen (NVS) Transporter Assay for human Adenosine Transporter (Adot) (AID 2283368)
Procedure, shortened: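 U937-derived membranes, cell-free radioligand binding, filter scintillation 1 h after dosing. 25 uM duplicate screen; hits (e.g. 30% inhibition) run in concentration-response up to 50 uM; loss of signal versus DMSO.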

[11] = system: guinea pig Dopamine Transporter (DAT), gene 100714898; assay: NVS_TR_gDAT: NovaScreen (NVS) Transporter Assay for guinea pig Dopamine Transporter (DAT) (AID 2283369);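 further: active compounds lower bound radioligand signal relative to DMSO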
Procedure, shortened: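 Scintillation counts of filter-retained radioligand report binding to guinea pig striatal membranes after 2 h. Activity scored as signal loss relative to DMSO, first at 25 uM in duplicate, then in concentration series to 50 uM.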

[12] = target: Peroxisome proliferator-activated receptor gamma (Homo sapiens) (UniProt P37231); assay: NVS_NR_hPPARg: NovaScreen (NVS) Nuclear Receptor Binding Assay for human Peroxisome Proliferator-activated Receptor gamma (PPARg) (AID 2283370)
Procedure, shortened: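 Chemicals were tested first in duplicate at 25 uM, then in concentration series if active. Binding to cell-free PPARg protein was measured by fluorescence polarization after 2 h, with loss of signal scored against DMSO.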

[13] = target: human Norepinephrine Transporter (NET), SLC6A2 (gene 6530) (UniProt P23975); assay: NVS_TR_hNET: NovaScreen (NVS) Transporter Assay for human Norepinephrine Transporter (NET) (AID 2283377);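 further: cell-free membrane protein extracted from CHO cells expressing human NET; displacement of radioligand from human NET seen as loss of scintillation signal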
Procedure, shortened: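 Scintillation counts of filter-retained radioligand served as the readout, taken 1 h post-dosing in a cell-free CHO-derived system. Test chemicals ran first at 25 uM in duplicate; confirmed hits were retested across concentrations.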

[14] = target: rat Androgen Receptor (AR), Ar (gene 24208) (UniProt P15207); assay: NVS_NR_rAR: NovaScreen (NVS) Nuclear Receptor Binding Assay for rat Androgen Receptor (AR) (AID 2283366)
Procedure, shortened: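 Cell-free radioligand binding on extracts of prostate from testosterone-pretreated rats, read by filter-based scintillation counting 18 h after dosing. Loss of bound signal fitted positively versus DMSO; primary screen in duplicate at 25 uM, actives followed up in concentration series.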

[15] = target: human Thyroid Receptor Alpha (TRa), THRA (gene 7067) (UniProt P10827); assay: NVS_NR_hTRa_Antagonist: NovaScreen (NVS) Nuclear Receptor Binding Assay for human Thyroid Receptor Alpha Antagonism (TRa) (AID 2283362);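 further: activity is loss of signal relative to DMSO baseline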
Procedure, shortened: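 Extracted protein, cell-free; 1 h incubation after dosing; AlphaLISA chemiluminescence binding readout. DMSO = baseline/neg ctrl; signal loss = activity. Primary: duplicate, 25 uM; secondary: conc. series on actives.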

Measured: AC50

Sequence of Estrogen receptor beta (Homo sapiens) (Q92731 whole entry, looked up, the tested form may be a part): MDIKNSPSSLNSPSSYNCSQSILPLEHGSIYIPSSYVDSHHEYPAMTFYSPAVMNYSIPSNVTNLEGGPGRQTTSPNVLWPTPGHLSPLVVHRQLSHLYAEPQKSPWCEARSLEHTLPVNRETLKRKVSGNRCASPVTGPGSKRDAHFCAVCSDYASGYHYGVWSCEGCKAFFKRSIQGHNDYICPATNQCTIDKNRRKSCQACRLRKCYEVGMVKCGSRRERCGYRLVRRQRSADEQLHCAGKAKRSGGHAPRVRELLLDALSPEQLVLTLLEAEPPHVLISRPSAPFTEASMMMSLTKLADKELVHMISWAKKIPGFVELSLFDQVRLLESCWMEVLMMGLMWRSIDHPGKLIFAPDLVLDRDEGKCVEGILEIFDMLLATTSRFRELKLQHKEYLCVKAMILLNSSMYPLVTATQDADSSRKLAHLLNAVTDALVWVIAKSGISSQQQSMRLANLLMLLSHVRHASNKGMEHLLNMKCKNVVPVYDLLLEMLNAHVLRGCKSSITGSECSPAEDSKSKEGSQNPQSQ
Sequence of Peroxisome proliferator-activated receptor gamma (Homo sapiens) (P37231 whole entry, looked up): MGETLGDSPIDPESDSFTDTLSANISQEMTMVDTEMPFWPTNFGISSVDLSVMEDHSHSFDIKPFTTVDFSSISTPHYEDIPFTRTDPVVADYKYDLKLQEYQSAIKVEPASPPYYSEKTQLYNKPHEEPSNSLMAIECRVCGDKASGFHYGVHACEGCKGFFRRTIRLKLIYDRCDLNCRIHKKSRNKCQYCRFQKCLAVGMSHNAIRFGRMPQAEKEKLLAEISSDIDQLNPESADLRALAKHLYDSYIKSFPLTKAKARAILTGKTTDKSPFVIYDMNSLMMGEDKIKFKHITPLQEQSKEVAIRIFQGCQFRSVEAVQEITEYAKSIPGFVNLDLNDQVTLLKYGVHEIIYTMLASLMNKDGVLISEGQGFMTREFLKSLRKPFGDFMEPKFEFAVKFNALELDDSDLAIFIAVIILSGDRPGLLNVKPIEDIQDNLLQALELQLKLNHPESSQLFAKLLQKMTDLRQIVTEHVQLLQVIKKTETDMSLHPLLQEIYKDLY
Sequence of human Dopamine Transporter (DAT), SLC6A3 (gene 6531) (Q01959 whole entry, looked up): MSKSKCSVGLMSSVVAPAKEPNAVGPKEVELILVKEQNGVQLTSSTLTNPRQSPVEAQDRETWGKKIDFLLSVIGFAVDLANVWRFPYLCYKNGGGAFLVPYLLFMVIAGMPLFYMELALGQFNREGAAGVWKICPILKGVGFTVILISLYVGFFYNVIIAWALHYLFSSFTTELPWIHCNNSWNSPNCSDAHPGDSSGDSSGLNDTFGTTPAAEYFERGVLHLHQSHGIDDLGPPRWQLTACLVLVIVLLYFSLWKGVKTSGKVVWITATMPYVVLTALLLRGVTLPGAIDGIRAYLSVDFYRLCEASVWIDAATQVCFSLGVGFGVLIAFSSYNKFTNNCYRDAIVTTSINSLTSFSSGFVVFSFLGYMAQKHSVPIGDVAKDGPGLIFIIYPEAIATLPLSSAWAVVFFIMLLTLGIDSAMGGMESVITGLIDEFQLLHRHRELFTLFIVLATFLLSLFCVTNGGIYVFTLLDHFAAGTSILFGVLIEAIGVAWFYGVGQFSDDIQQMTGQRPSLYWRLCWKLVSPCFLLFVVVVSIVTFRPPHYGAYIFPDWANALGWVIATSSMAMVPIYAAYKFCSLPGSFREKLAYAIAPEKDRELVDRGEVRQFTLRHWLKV
Sequence of mouse Estrogen Receptor alpha (Era), Esr1 (gene 13982) (P19785 whole entry, looked up): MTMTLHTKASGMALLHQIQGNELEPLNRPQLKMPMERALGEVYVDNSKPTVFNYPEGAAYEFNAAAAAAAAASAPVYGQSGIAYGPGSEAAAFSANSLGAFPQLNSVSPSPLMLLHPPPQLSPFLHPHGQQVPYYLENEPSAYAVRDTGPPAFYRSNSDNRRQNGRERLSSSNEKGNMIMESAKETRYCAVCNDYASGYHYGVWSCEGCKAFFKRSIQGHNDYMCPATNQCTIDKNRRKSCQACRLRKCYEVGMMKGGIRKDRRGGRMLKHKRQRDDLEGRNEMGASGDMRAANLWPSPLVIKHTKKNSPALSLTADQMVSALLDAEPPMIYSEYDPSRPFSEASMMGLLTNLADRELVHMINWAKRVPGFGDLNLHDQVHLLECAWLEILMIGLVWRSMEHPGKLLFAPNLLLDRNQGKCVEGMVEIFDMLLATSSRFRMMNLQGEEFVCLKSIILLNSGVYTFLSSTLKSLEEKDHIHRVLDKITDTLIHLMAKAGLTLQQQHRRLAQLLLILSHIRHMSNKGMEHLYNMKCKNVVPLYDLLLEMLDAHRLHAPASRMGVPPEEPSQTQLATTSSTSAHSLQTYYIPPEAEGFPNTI
Sequence of human Norepinephrine Transporter (NET), SLC6A2 (gene 6530) (P23975 whole entry, looked up): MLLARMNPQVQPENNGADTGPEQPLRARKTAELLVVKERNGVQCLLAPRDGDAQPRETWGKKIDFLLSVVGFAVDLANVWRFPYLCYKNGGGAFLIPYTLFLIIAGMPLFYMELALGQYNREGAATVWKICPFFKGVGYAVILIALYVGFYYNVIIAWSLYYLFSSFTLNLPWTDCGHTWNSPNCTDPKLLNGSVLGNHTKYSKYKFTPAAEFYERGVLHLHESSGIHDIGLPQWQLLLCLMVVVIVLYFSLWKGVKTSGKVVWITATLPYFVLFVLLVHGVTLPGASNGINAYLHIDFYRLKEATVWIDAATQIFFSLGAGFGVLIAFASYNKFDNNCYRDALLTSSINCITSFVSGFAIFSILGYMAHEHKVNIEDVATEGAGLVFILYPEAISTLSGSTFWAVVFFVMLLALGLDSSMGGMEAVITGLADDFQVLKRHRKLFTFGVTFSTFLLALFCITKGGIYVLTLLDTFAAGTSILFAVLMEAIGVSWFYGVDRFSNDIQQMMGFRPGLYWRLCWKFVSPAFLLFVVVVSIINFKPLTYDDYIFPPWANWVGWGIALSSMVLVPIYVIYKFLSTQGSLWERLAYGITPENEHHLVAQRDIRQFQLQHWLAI
Sequence of Estrogen receptor (Homo sapiens) + Estrogen receptor beta (Homo sapiens) (P03372 whole entry, looked up, the tested form may be a part): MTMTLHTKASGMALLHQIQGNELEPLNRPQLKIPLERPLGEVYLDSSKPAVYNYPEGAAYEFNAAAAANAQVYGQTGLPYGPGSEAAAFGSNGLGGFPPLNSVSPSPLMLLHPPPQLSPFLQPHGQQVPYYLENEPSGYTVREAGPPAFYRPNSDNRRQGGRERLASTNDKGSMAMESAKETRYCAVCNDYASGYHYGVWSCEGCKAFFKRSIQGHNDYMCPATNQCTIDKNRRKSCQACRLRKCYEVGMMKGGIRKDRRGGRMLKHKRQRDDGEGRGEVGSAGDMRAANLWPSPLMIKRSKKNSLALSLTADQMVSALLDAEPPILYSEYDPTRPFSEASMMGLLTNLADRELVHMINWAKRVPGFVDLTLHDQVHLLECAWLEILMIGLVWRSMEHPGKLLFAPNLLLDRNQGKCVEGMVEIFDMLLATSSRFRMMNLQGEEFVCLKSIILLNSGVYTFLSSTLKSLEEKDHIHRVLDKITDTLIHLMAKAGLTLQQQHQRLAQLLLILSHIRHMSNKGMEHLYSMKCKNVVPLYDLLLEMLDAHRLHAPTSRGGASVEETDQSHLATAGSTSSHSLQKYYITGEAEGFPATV
Sequence of Estrogen receptor (Homo sapiens) + Estrogen receptor beta (Homo sapiens) (Q92731 whole entry, looked up, the tested form may be a part): as the sequence (Q92731 whole entry, looked up, the tested form may be a part) above
Sequence of PGR (gene 5241) (P06401 whole entry, looked up): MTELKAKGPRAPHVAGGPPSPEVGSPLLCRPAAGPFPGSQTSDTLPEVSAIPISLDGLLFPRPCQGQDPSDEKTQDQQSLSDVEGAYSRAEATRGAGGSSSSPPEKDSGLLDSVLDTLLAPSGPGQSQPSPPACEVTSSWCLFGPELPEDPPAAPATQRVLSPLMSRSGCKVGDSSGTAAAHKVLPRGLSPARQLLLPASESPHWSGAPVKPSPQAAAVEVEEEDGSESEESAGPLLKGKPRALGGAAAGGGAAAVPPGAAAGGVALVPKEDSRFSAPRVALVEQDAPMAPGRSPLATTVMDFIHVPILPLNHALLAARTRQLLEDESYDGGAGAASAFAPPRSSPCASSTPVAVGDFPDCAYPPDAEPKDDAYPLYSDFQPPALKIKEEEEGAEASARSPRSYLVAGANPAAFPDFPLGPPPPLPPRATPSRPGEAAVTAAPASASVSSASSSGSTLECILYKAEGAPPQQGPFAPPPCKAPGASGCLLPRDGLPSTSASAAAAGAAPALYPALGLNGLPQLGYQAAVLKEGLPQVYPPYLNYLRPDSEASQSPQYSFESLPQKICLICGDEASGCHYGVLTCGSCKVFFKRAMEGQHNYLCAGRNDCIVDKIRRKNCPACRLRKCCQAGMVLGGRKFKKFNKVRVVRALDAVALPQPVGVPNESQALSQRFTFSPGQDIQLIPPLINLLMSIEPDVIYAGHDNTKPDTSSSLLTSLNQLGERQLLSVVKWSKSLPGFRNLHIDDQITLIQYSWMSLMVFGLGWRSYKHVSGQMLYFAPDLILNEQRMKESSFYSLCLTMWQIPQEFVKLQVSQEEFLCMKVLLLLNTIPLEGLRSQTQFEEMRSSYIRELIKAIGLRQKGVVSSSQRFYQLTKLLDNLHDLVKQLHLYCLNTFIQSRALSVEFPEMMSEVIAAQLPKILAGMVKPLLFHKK

C[C@@H]1C[C@H]2[C@@H]3CCC4=CC(=O)C=C[C@]4(C)[C@@]3(F)[C@@H](O)C[C@]2(C)[C@@]1(O)C(=O)COP(=O)(O)O
inactive: [1] | [2] | [3] | [4]

CCCCCCCC(=O)O
active: [1] 17.1 µM | [2] 50 µM | [5] 4.38 µM
inactive: PGR (gene 5241) | [6] | [7] | [8]

O=C(O)Cc1cc(I)c(Oc2cc(I)c(O)c(I)c2)c(I)c1
inactive: [1] | [2] | [9] | [5] | [10] | [11] | [4]
active: [3] 5.56 µM and 109 nM | [12] 43.8 nM and 1.53 nM and 9.65 µM | [13] 10.1 µM

Oc1cccc(O)c1
inactive: [2]
active: [1] 32.1 µM

CCCCCCC(=O)O
inactive: [1] | [2] | PGR (gene 5241)

NC(=O)N1C(=O)C(C(=O)c2cc(Cl)cs2)c2cc(F)c(Cl)cc21 (stereo unspecified)
active: [3] 19.6 µM | [14] 6.36 µM | [12] 5.35 µM | [13] 25 µM
inactive: [1] | [2] | [5]

CC(C)(C)c1ccc(O)c(C(C)(C)C)c1
inactive: [1] | [2] | [5] | [15] | [11]
active: [7] 6.72 µM

C=C(C)C(=O)OCCC(F)(F)C(F)(F)C(F)(F)C(F)(F)C(F)(F)C(F)(F)F
inactive: [1] | [2] | PGR (gene 5241) | [4]

Oc1cc2ccccc2c2ccccc12
inactive: [1] | [2] | [10] | [7]
active: PGR (gene 5241) 11 µM | [3] 1.54 µM | [14] 4.75 µM | [13] 1.89 µM
